Compound activity from PubChem BioAssay.
This is a sample that favours compounds with a hit; in the whole collection about 17% have one here.
HT1080-NT tox = qHTS for induction of synthetic lethality in tumor cells producing 2HG: qHTS for the HT-1080-NT fibrosarcoma cell line; hit rate 1.6% among 360,000; AID 686970, 2013; HT-1080-NT fibrosarcoma viability, CellTiter-Glo ATP luminescence, 48 h; Potency, µM (highest dose often 46.1 µM), for inactives: top-dose activity, negative = less viability, usual class: cytotoxic;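 further: NT is the 2HG producing partner of a matched IDH1 knockdown line; 0% = DMSO-treated cells and -100% = media-only wells without cells; nearly all actives have a fitted effect of over 55% in size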
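A 48-hour cytotoxicity screen used HT-1080-NT cells plated 2 hours before compound delivery. ATP-based CellTiter-Glo luminescence measured viability, normalized to DMSO and no-cell controls.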
HepG2 tox = qHTS for Inhibitors of TGF-b: Cytotox Counterscreen; HepG2 CAGA-GFP viability, ATP luminescence, 18 h; Potency, µM (series often up to 46.1 µM), without a hit: at the highest dose activity change, negative = cytotoxicity, hits mostly cytotoxic; hit rate 0.76% among 410,000; AID 588856, 2011
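HepG2 CAGA-GFP cells (1000/well, DMEM with 1% FBS) received compound, then TGF-beta at 500 pg/mL final, and were incubated 18 hours at 37 degrees C. Viability was read by CellTiter-Glo luminescence. Media-only wells were set as complete cell-killing and DMSO as no toxicity.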
TDP1 cell CPT = qHTS for Inhibitors of human tyrosyl-DNA phosphodiesterase 1 (TDP1): qHTS in cells in presence of CPT; hit rate 12% among 420,000; chicken DT40 Tdp1-/-;hTDP1 cells + 20 nM CPT, ATP luminescence, 48 h; Potency, µM (highest dose often 46.2 µM), without a hit: top-dose activity change, negative = growth inhibition, hits mostly inhibitors; AID 686979, 2013; further: on the % scale 0 is the no-effect control and ±100 the full control effect; nearly all actives have a fitted effect of over 55% in size
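Chicken DT40 Tdp1-/- cells stably complemented with human TDP1 were seeded at 400 cells/well in medium containing 20 nM camptothecin, exposed to pin-transferred compounds, and grown at 37 °C for at least 48 hr. Viability was read as ATP luminescence.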
DT40 TDP1 no CPT = qHTS for Inhibitors of human tyrosyl-DNA phosphodiesterase 1 (TDP1): qHTS in cells in absence of CPT; DT40 Tdp1-/- hTDP1 cells, no CPT, ATP luminescence, 48 h; Potency, µM (titrated, usually from 46.2 µM), without a hit: top-dose activity change, negative = growth inhibition, hits mostly inhibitors; hit rate 15% among 420,000; further: on the % scale 0 is the no-effect control and ±100 the full control effect; nearly all actives have a fitted effect of over 55% in size
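Camptothecin absent (DMSO only). Human TDP1-complemented DT40 knockout cells, 400 cells/well, 37 °C for minimum 48 hr; ATP measured via CellTiter-Glo, 30 min dark incubation, luminescence.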
HT1080 IDH1KD tx = qHTS for induction of synthetic lethality in tumor cells producing 2HG: qHTS for the HT-1080-IDH1KD cell line. HT-1080 IDH1 knockdown viability, ATP luminescence, 48 h. Potency, µM (doses to about 46.1 µM), for inactives: at the highest dose activity, negative = toxicity, hits mostly cytotoxic. hit rate 2% among 360,000. AID 686971, 2013;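 further: 0% = DMSO wells and -100% = cell-free medium wells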
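Assay cells: HT-1080 with IDH1 knockdown, 750 per well, RPMI/5% FBS. Exposure: 48 h at 37 °C following 2 h pre-incubation. Read: CellTiter-Glo luminescence; fitted concentration-response, curve class assigned.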
TGFb SMAD3 inh = qHTS for Inhibitors of TGF-b; HepG2 CAGA-GFP TGF-b/SMAD3 reporter, GFP fluorescence, 18 h; TGF-beta stimulated, 500 pg/mL final; Potency, µM (top dose mostly 46.1 µM), inactives show at the top dose activity, negative = inhibition, usual class: inhibitors; hit rate 1.2% among 410,000; AID 588855, 2011; further: on the % scale 0 is the no-effect control and ±100 the full control effect; nearly all actives have a fitted effect of over 65% in size
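Cell-based qHTS in HEPG2 carrying a CAGA-GFP Smad reporter; compounds added before 500 pg/mL final TGF-beta, 18 h incubation at 37 degrees C, GFP fluorescence quantified per cell by imaging cytometry.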
Active calls of the source: *; ? = inconclusive; . = no result given; ! = not confirmed by another sample. The call rests on the fitted dose curve; in most records, active means well fitted curve in the direction sought with a large enough effect; inconclusive means small, poorly fitted or top-dose-only effect, or another doubt; inactive means no such curve, though single readings can be large; an effect the other way counts as inactive or inconclusive. Potency means the concentration at half of the fitted maximal effect.

SMILES	HT1080-NT tox	HepG2 tox	TDP1 cell CPT	DT40 TDP1 no CPT	HT1080 IDH1KD tx	TGFb SMAD3 inh
CCOc1ccc(CNCc2ccccc2Cl)cc1	-71%	-33%	16µM*	?	-18%	-32%
O=C(NNC(=O)C1CCN(Cc2ccccc2)CC1)c1cccs1	-2%	-3%	9%	8%	5%	8%
CC(=O)Nc1ccc(NC(=O)c2ccc3c(c2)CCN3S(=O)(=O)c2ccc(C)cc2)cc1	.	-3%	-10%	-1%	.	-16%
Cc1ccc(C)c(S(=O)(=O)N2CCC3(CC2)OCCN3S(=O)(=O)c2cccs2)c1	13%	-4%	?	?	20%	-3%
COc1ccc(Cl)cc1-c1nc(-c2ccc(NC(=O)c3ccncc3)cc2)no1	?	-38%	?	10µM*	10%	-17%
C/C(=N\NC(=O)C1CCCN(S(=O)(=O)c2ccccc2)C1)c1ccccn1 (stereo not drawn)	?	-32%	5.8µM*	3.3µM*	?	-27%
COc1ccc2c(c1)CCC1C2CC[C@@]2(C)C(O)CCC12 (stereo partly drawn)	.	.	-21%	-3%	.	.
Cn1c(OCC2CCCO2)nc2cc(-c3ccccc3)sc2c1=O (stereo not drawn)	-2%	-12%	23µM*	?	-3%	7%
COc1ccccc1CCNC(=O)c1c(N)[nH]c(C(=O)c2ccccc2)c1-c1ccc(Br)cc1	23%	.	?	?	5%	.
O=C(NC1(C(F)(F)F)C(=O)Nc2c1c(=O)[nH]c(=O)n2-c1ccc(Cl)cc1)c1ccccc1F (stereo not drawn)	.	9%	-15%	-17%	.	11%
CCN(CC)CCc1nc(-c2ccccc2)no1	-20%	-1%	6.5µM*!	4.1µM*!	3%	-1%
COc1ccc(OC)c(CNC(=O)c2nn(C)c3c2CSc2ccccc2-3)c1	.	-1%	21µM*	?	.	?
Cc1cccc(NC(=O)c2c(NC(=O)c3ccco3)sc3c2CCC(C(C)(C)C)C3)c1 (stereo not drawn)	.	-19%	5%	-2%	.	2%
COc1ccccc1C1C(C(C)=O)=C(O)C(=O)N1c1ccc(O)cc1 (stereo not drawn)	5%	2%	2%	-11%	11%	0%
CCN(CC)c1ccc(NC(=O)C2CCN(S(=O)(=O)c3c(C)noc3/C=C/c3ccccc3F)CC2)c(C)c1	.	-15%	21µM*	16µM*	.	-11%
Cc1nnc(SCC(=O)Nc2cc(-c3cc(C)c(C)cc3C)nn2-c2ccccc2)s1	-13%	-9%	21µM*	12µM*	-22%	?
CC(C)CCNC(=O)c1c2c(nc3ccccc13)C(=O)N(C1CCCCC1)C2	.	-1%	?	?	.	13%
COc1ccc2ccccc2c1CN1CCN(C(=O)c2ccco2)CC1	-11%	-8%	18µM*	15µM*	-25%	7%
CCOC(=O)Cc1ccc(NC(=O)c2ccc(C(C)(C)C)cc2)cc1	-29%	-57%	18µM*	15µM*	?	-17%
COc1ccc(/C=N/NC(=O)c2ccccc2NC(=O)c2ccco2)c(OC)c1	-11%	-14%	-8%	-27%	-24%	-4%
CCc1ccc(NC(=O)CCS(=O)(=O)c2ccc3c(c2)oc(=O)n3C)cc1	.	2%	-27%	-19%	.	-8%
CC(C)(C)c1ccc(C(=O)N2CCN(CCNC(=O)C(=O)NCc3ccc(Cl)cc3)CC2)cc1	?	-7%	15µM*	21µM*	?	?
CCC(=NCCc1c(C)[nH]c2ccccc12)C1=C(O)CC(c2ccccc2)CC1=O (stereo not drawn)	?	-17%	4.1µM*	2.9µM*	8.2µM*	?
C[C@H]1CN=C(N(C)C)N1CCCCc1ccccc1	-6%	-12%	?	15µM*	-11%	2%
Clc1cnc(N/N=C/c2cccs2)c(Cl)c1	-12%	-37%	-15%	?	-24%	-2%
SMILES	HT1080-NT tox	HepG2 tox	TDP1 cell CPT	DT40 TDP1 no CPT	HT1080 IDH1KD tx	TGFb SMAD3 inh
C#C[C@]1(O)CC[C@H]2[C@@H]3CCc4cc(O)ccc4[C@H]3CC[C@@]21C	9.2µM*	-4%	?	15µM*	21µM*	-13%
Cc1csc(OCc2ccc(C#N)cc2)n1	1%	0%	-20%	3%	2%	1%
CCCn1c(SCC(=O)Nc2ccc(S(=O)(=O)N3CCOCC3)cc2)n[nH]c1=O	0%	-3%	-8%	-2%	0%	3%
O=C(COC(=O)/C=C/c1ccc([N+](=O)[O-])cc1)Nc1ccc2[nH]c(=O)[nH]c2c1	0%	-3%	-15%	19%	6%	0%
FC(F)(F)c1cccc(N2CCN(c3ncnc4c3nc3n4CCCC3)CC2)c1	.	-15%	9.2µM*	9.2µM*	.	?
COc1ccc(C(=O)CN2Cc3ccccc3C2=N)cc1	-22%	-31%	16µM*	18µM*	-21%	0%
S=c1[nH]nc(-c2ccco2)n1/N=C/C(Cl)=C/c1ccccc1	?	-34%	?	15µM*	?	?
Cc1cccc(-n2ncc3c(N(CCO)CCO)ncnc32)c1	9%	-10%	-5%	-12%	-2%	-4%
CN(C)S(=O)(=O)c1ccc(Cl)c(NC(=O)CSc2nc3c(cc2C#N)C(=O)CC(C)(C)C3)c1	-20%	10%	?	?	-23%	11%
CN(CC(=O)Nc1ccc(Cl)cc1F)C1=NS(=O)(=O)c2ccccc21	7%	-12%	9%	-19%	-5%	-9%
O=C(Nc1ccc(Br)cc1)c1cc(-c2ccncc2)nc2ccccc12	6.5µM*	0%	?	16µM*	8.2µM*	?
CCc1ccc2c(c1)NC(=O)C2(C)Cc1cccc(F)c1 (stereo not drawn)	-10%	-27%	?	?	-12%	-7%
COC(=O)c1ccc2nc(-c3cccc(Cl)c3)c(Cc3ccsc3)n2c1	-22%	-20%	?	16µM*	?	?
